Source: PubChem BioAssay (EPA / NIEHS)
Values joined by “and” are separate entries in the source; they are usually repeats but may differ in a detail not shown here. Equal values may be shown once. Some structures have more than one record in an assay (separate samples or runs), and their calls can disagree. Active and inactive are the calls of the source. How the source made its calls: active means hit-call score of the fitted dose curve at least 0.9, where 1 is the maximum; inactive means score below 0.9.

Assays:
[1] = read-out: Collagen I, COL1A1 (gene 1277); assay: BSK_MyoF_CollagenI: BioMAP Diversity Plus: MyoF Assay for Collagen I Biomarker Activity (AID 2284238); conditions: primary human lung fibroblasts
Method in brief: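 Primary human lung fibroblasts (MyoF system) treated 24 h; Collagen I quantified by ELISA and fitted in positive direction against DMSO. Parallel SRB total-protein staining assessed overt cytotoxicity.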

[2] = read-out: Collagen III, COL3A1 (gene 1281); assay: BSK_MyoF_CollagenIII: BioMAP Diversity Plus: MyoF Assay for Collagen III Biomarker Activity (AID 2284239); conditions: primary human lung fibroblasts
Method in brief: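 Primary human lung fibroblasts (BioMAP MyoF system) exposed 24 h. Collagen III measured by ELISA; positive-direction fit relative to DMSO.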

[3] = read-out: Interleukin 17F (IL17F), IL17F (gene 112744); assay: BSK_BT_xIL17F: BioMAP Diversity Plus: BT Assay for Interleukin 17F (IL17F) Biomarker Activity (AID 2284243); conditions: primary human B cells with PBMC
Method in brief: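 Human PBMC co-cultured with B cells, compound exposure 24 h; secreted IL-17F quantified by Luminex xMAP, referenced to DMSO control. PBMC viability measured in parallel by Alamar Blue reduction.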

[4] = read-out: Actin alpha 1 (ACTA1), ACTA1 (gene 58); assay: BSK_MyoF_ACTA1: BioMAP Diversity Plus: MyoF Assay for Actin alpha 1 (ACTA1) Biomarker Activity (AID 2284244); conditions: primary human lung fibroblasts
Method in brief: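 Measured by ELISA: alpha-smooth muscle actin in human primary lung fibroblasts 24 h after dosing, with DMSO as baseline and upward signal change as the fitted direction.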

[5] = read-out: Interleukin 2 (IL2), IL2 (gene 3558); assay: BSK_BT_xIL2: BioMAP Diversity Plus: BT Assay for Interleukin 2 (IL2) Biomarker Activity (AID 2284245); conditions: primary human B cells with PBMC
Method in brief: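 Secreted interleukin-2 from human B cell/PBMC co-cultures, measured 24 h post-dosing by Luminex multiplex immunoassay. Upward-direction curve fitting against DMSO baseline.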

[6] = read-out: Basic fibroblast growth factor (bFGF), FGF2 (gene 2247); assay: BSK_MyoF_bFGF: BioMAP Diversity Plus: MyoF Assay for Basic fibroblast growth factor (bFGF) Biomarker Activity (AID 2284246); conditions: primary human lung fibroblasts
Method in brief: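 In this multiplexed cell system, lung fibroblasts (human primary) receive test chemical for 24 h before ELISA detection of bFGF; DMSO defines baseline and the analysis direction is positive.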

[7] = read-out: Collagen IV, COL4A1 (gene 1282); assay: BSK_MyoF_CollagenIV: BioMAP Diversity Plus: MyoF Assay for Collagen IV Biomarker Activity (AID 2284247); conditions: primary human lung fibroblasts
Method in brief: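 Activity is scored as a signal increase over DMSO in an ELISA for Collagen IV, measured on human lung fibroblasts at 24 h after chemical treatment. Cytotoxicity is checked in parallel cultures by sulforhodamine B total-protein staining.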

[8] = read-out: Plasminogen activator inhibitor-1 (PAI1), SERPINE1 (gene 5054); assay: BSK_MyoF_PAI1: BioMAP Diversity Plus: MyoF Assay for Plasminogen activator inhibitor-1 (PAI1) Biomarker Activity (AID 2284256); conditions: primary human lung fibroblasts
Method in brief: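 Primary human lung fibroblasts treated with chemical for 24 h; PAI-1 levels quantified by ELISA relative to DMSO. Cytotoxicity was assessed in parallel cultures by SRB total-protein staining (0.1% SRB after 10% TCA fixation, 560 nm).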

[9] = read-out: Monokine induced gamma interferon (MIG), CXCL9 (gene 4283); assay: BSK_KF3CT_MIG: BioMAP Diversity Plus: KF3CT Assay for Monokine induced gamma interferon (MIG) Biomarker Activity (AID 2284248); conditions: primary human keratinocytes with fibroblasts
Method in brief: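 Human keratinocyte–foreskin fibroblast co-culture; MIG measured by ELISA 24 h after chemical dosing, fitted upward versus DMSO. Cytotoxicity was assessed in parallel cultures by SRB total-protein staining read at 560 nm.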

[10] = read-out: Collagen I, COL1A1 (gene 1277); assay: BSK_hDFCGF_CollagenI: BioMAP Diversity Plus: hDFCGF Assay for Collagen I Biomarker Activity (AID 2284250); conditions: primary human foreskin fibroblasts
Method in brief: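 Cells were primary human foreskin fibroblasts treated for 24 h. Collagen I levels were then determined by ELISA and compared against DMSO controls.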

[11] = read-out: Interferon-inducible T-cell alpha chemoattractant (ITAC), CXCL11 (gene 6373); assay: BSK_hDFCGF_ITAC: BioMAP Diversity Plus: hDFCGF Assay for Interferon-inducible T-cell alpha chemoattractant (ITAC) Biomarker Activity (AID 2284251); conditions: primary human foreskin fibroblasts
Method in brief: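 ELISA readout of I-TAC after 24 h chemical exposure; human dermal foreskin fibroblast primary cells. Positive-direction fitting vs DMSO baseline. Parallel SRB total-protein staining (0.1% SRB after 10% TCA fixation, 560 nm) flags cytotoxicity.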

[12] = read-out: Plasminogen activator inhibitor-1 (PAI1), SERPINE1 (gene 5054); assay: BSK_KF3CT_PAI1: BioMAP Diversity Plus: KF3CT Assay for Plasminogen activator inhibitor-1 (PAI1) Biomarker Activity (AID 2284252); conditions: primary human keratinocytes with fibroblasts
Method in brief: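 Signal is PAI-1 detected by ELISA in a human skin-derived keratinocyte/fibroblast co-culture, 24 h after dosing; DMSO served as negative control and baseline.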

[13] = read-out: Monocyte Chemoattractant Protein-1 (MCP1), CCL2 (gene 6347); assay: BSK_IMphg_MCP1: BioMAP Diversity Plus: IMphg Assay for Monocyte Chemoattractant Protein-1 (MCP1) Biomarker Activity (AID 2284253); conditions: primary human endothelial cells with macrophages
Method in brief: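 Human venular endothelial cells co-cultured with macrophages; MCP-1 measured by ELISA 24 hours post-dose and fitted against DMSO. Cytotoxicity monitored by SRB total-protein staining in parallel cultures.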

[14] = read-out: Interleukin-8 (IL8), CXCL8 (gene 3576); assay: BSK_KF3CT_IL8: BioMAP Diversity Plus: KF3CT Assay for Interleukin-8 (IL8) Biomarker Activity (AID 2284254); conditions: primary human keratinocytes with fibroblasts
Method in brief: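 Human keratinocyte/foreskin fibroblast co-culture dosed 24 h; IL-8 measured by ELISA relative to DMSO. Parallel cultures stained with SRB for total protein to flag cytotoxicity.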

[15] = read-out: CD69, CD69 (gene 969); assay: BSK_IMphg_CD69: BioMAP Diversity Plus: IMphg Assay for CD69 Biomarker Activity (AID 2284257); conditions: primary human endothelial cells with macrophages
Method in brief: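 Human venular endothelial cells co-cultured with macrophages; CD69 quantified by ELISA 24 h after compound addition. Activity fitted in the positive direction relative to DMSO baseline; cytotoxicity tracked in parallel cultures via SRB total-protein staining.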

[16] = read-out: Eotaxin 3, CCL26 (gene 10344); assay: BSK_BF4T_Eotaxin3: BioMAP Diversity Plus: BF4T Assay for Eotaxin 3 Biomarker Activity (AID 2284258); conditions: primary human bronchial epithelial cells with fibroblasts
Method in brief: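 Co-culture of human bronchial epithelial cells and dermal fibroblasts, exposed to chemicals for 24 h versus DMSO. Eotaxin-3 quantified by ELISA; cytotoxicity checked in parallel cultures by sulforhodamine B total-protein staining.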

[17] = read-out: Vascular cell adhesion molecule 1 (VCAM1), VCAM1 (gene 7412); assay: BSK_BF4T_VCAM1: BioMAP Diversity Plus: BF4T Assay for Vascular cell adhesion molecule 1 (VCAM1) Biomarker Activity (AID 2284249); conditions: primary human bronchial epithelial cells with fibroblasts
Method in brief: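 Human bronchial epithelial cell and dermal fibroblast co-culture exposed 24 h. VCAM-1 measured by ELISA; parallel SRB total-protein staining for cytotoxicity. Fitted in positive direction relative to DMSO.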

Measured: AC50

O=C1C=CC(=O)N1c1ccc(Cc2ccc(N3C(=O)C=CC3=O)cc2)cc1
active: [1] 2.69 µM | [2] 3.46 µM | [3] 2.45 µM | [4] 2.79 µM | [5] 4.5 µM | [6] 5.53 µM | [7] 1.99 µM | [8] 5.09 µM

OC(O)C(F)(F)C(F)(F)F
not listed: [6] | [16] | [17]
inactive: all other assays above

OCC(F)(F)C(F)(F)C(F)(F)CO
inactive: [1] | [2] | [3] | [4] | [5] | [7] | [9] | [10] | [11] | [12] | [13] | [14] | [8] | [15] | [16]
active: [11] 9.21 µM

CCN(CC)c1ccc(N=Nc2ccccc2)cc1
active: [1] 20 µM | [3] 31 µM | [4] 23.8 µM | [5] 32.6 µM | [7] 9.37 µM
inactive: [2] | [8]

CC1=CC2C3C=CC(C3)C2C1C (configuration not stated)
inactive: [1] | [2] | [3] | [4] | [5] | [7] | [8]

O=C(c1ccccc1)c1ccc(O)cc1O
inactive: [1] | [2] | [3] | [4] | [5] | [7] | [8]

CN(C(=O)C(F)(F)C(F)(F)C(F)(F)F)[Si](C)(C)C
not listed: [6] | [16]
inactive: all other assays above

O=S(=O)(Cl)C(F)(F)C(F)(F)C(F)(F)C(F)(F)C(F)(F)C(F)(F)C(F)(F)C(F)(F)F
inactive: [1] | [3] | [4] | [5] | [9] | [10] | [11] | [13] | [14] | [8] | [15]
active: [2] 30 µM and 41.1 µM | [7] 41.1 µM and 30.1 µM | [12] 25 µM and 22.1 µM | [15] 15.1 µM | [16] 28.3 µM and 19.5 µM

CCN(CC)c1ccc(C=O)cc1
inactive: [1] | [2] | [3] | [4] | [5] | [7] | [8]

O=C1c2c(O)ccc(Nc3ccc(CCO)cc3)c2C(=O)c2c([N+](=O)[O-])ccc(O)c21
inactive: [5] | [6]
active: [1] 28.9 µM | [2] 30.2 µM | [3] 35.3 µM | [4] 25.6 µM | [7] 34.1 µM | [8] 32.3 µM

OCC(O)CC(F)(F)C(F)(F)C(F)(F)C(F)(F)C(F)(F)C(F)(F)C(F)(F)C(F)(F)F (configuration not stated)
not listed: [6] | [16] | [17]
inactive: all other assays above

O=C(Cl)C(F)(F)C(F)(F)C(F)(F)C(F)(F)C(F)(F)C(F)(F)C(F)(F)F
inactive: [1] | [2] | [3] | [4] | [5] | [7] | [9] | [10] | [11] | [12] | [13] | [14] | [8] | [15] | [16]
active: [13] 52.9 µM

C[C@]12CC[C@H]3C(=CCc4cc(O)ccc43)[C@@H]1CCC2=O
inactive: [1] | [2] | [4] | [5] | [7] | [8]
active: [3] 20 µM

Cc1cc(O)c(C(C)(C)C)cc1C(C)(C)C
active: [1] 4.19 µM | [2] 5.41 µM | [3] 27.3 µM | [4] 3.74 µM | [5] 31.2 µM | [6] 5.37 µM | [7] 4.74 µM | [8] 7.48 µM

Cc1ccc(O)c(-n2nc3ccccc3n2)c1
inactive: [1] | [2] | [3] | [4] | [5] | [6] | [7] | [8]

FC(F)(F)C(F)(F)C(F)(F)CC1CO1 (configuration not stated)
inactive: [1] | [2] | [3] | [4] | [5] | [7] | [9] | [10] | [11] | [12] | [13] | [14] | [8] | [15]
active: [11] 5.97 µM

O=C(Cl)C(F)(F)C(F)(F)C(F)(F)C(F)(F)C(F)(F)C(F)(F)F
not listed: [6] | [16] | [17]
inactive: all other assays above

O=S(=O)(O)CCC(F)(F)C(F)(F)C(F)(F)C(F)(F)F
inactive: [1] | [2] | [3] | [4] | [5] | [7] | [9] | [10] | [11] | [12] | [13] | [14] | [8] | [15]
active: [11] 0.931 µM
